This is a sample that favours compounds with a hit; in the whole collection about 0.98% have one here.
E coli Lon inh = inhibits E. coli Lon protease; 360,000 tested, 0.42% active; inhibition, % at 7.94 µM; purified E. coli Lon protease, fluorescence polarization; in the data active = inhibition above about 13%, passing the limit was not always enough;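 also: 0% = enzyme with probe and DMSO and 100% = no enzyme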
Cardiac RTF inh = cardiac RTF calcium desensitization; inhibition, % at 7.15 µM; AID 493244; IANBD-labeled cardiac RTF, Ca2+ fluorescence; 340,000 tested, 0.12% active;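 active = inhibition above the mean inhibition of all tested compounds plus 3 SD, cut at about 17% in these data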;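 also: assay run at fixed EC70 calcium of 1.6 mM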
C-LANA FP = KSHV C-LANA DNA binding inhibition; MBP-C-LANA/FAM-LBS DNA binding, fluorescence polarization; 340,000 tested, 0.078% active; inhibition, % at 9 µM;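 active = highest replicate inhibition at or above 60% at 9 µM, even if other replicates fall short; inactive = all replicates below 60% inhibition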;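 also: 0% = neutral control wells and 100% = 4 µM acridine orange control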
EBV gp42 block = blocks Epstein-Barr virus glycoprotein 42 binding | Q1HVG2 | Fluorescence polarization binding assay, mP read-out | inhibition, % (tested at 21.74 µM) | 220,000 tested, 0.42% active; in the data active = inhibition above about 50%
cardiac RTF act = cardiac RTF calcium sensitization. P19429+P45379. IANBD-labeled TnC RTF fluorescence at EC20 calcium; 0% EC20 calcium, 100% full calcium. activation, % at 7.2 µM. 340,000 tested, 0.24% active. AID 493008;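 active = activation above the mean over all tested compounds plus 3 SD, cut at about 30% in these data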;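 also: rise in fluorescence read as greater calcium sensitivity of cardiac thin filaments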
Keap1 Nrf2 FP = disrupts human Keap1 binding to Nrf2 peptide; 340,000 tested, 0.15% active; inhibition, % at 9.4 µM; Keap1 Kelch-Nrf2 peptide fluorescence polarization, 1536-well; in the data active = inhibition above about 12%;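 also: human Keap1 Kelch domain with fluorescein labeled Nrf2 9mer peptide probe; 0% = neutral control wells and 100% = peptide positive control; higher means more block of Keap1 binding to Nrf2 peptide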
Target sequence (Q14145 whole entry, looked up, the tested form may be a part): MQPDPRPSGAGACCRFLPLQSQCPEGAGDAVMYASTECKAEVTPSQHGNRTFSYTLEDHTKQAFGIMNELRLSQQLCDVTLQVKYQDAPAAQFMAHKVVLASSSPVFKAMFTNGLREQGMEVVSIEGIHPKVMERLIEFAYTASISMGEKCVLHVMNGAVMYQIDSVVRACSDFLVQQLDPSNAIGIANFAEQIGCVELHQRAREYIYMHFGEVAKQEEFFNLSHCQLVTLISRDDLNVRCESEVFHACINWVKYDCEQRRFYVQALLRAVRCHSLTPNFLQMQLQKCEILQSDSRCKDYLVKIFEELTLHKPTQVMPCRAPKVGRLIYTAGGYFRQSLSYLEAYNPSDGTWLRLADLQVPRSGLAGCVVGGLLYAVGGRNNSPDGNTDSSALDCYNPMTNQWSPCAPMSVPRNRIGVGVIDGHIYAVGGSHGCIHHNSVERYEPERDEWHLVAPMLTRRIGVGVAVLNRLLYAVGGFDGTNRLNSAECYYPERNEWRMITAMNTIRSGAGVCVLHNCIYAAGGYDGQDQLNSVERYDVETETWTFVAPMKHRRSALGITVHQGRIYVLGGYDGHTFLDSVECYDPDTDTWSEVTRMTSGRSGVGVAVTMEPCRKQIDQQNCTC
Numbers without * were called inactive; i = inactive; nt = not tested or not shown; + = active, no number.

SMILES	E coli Lon inh	Cardiac RTF inh	C-LANA FP	EBV gp42 block	cardiac RTF act	Keap1 Nrf2 FP
CCN(CC)c1ccc2cc(C(N)=O)c(=O)oc2c1	-92	-11	3	-99	15	-17
COc1ccc2nc(N3C(=O)/C(=C/c4ccc(Cl)cc4)NC3=S)sc2c1	-115	-6	-2	54*	5	-2
c1cc2c3c(cccc3c1)C(N1CCCCCC1)=N2	5	-3	1	-13	-2	-6
N#C/C(=C\c1ccc(N2CCOCC2)o1)c1ccccc1	-20	-2	-1	-111	3	-12
O=C(CSc1ccc(C(F)(F)F)cc1[N+](=O)[O-])Nc1ccccc1	37*	-2	1	11	0	-5
O=C(CS(=O)(=O)c1ccccc1)Nc1ccc(S(=O)(=O)Nc2ncccn2)cc1	0	-6	0	-9	2	-4
Fc1ccc(/C=N/NC2=Nc3cccc4cccc2c34)cc1	-28	-6	1	57*	-3	3
Cc1ccc(N2C(=O)c3cccc4c([N+](=O)[O-])ccc(c34)C2=O)c2cccnc12	9	-3	1	9	0	1
CCc1ccc(N=Nc2ccc(O)c3[nH]cnc23)cc1	-273	-2	2	nt	-4	-3
NS(=O)(=O)c1ccc(NC(=O)c2ccc(-c3ccccc3)cc2)cc1	-6	nt	-1	62*	nt	-5
O=C(Nc1ccncc1)Nc1ccc(F)cc1F	-11	-2	-1	73*	-1	-1
CCOC(=O)C1=C(O)/C(=C/c2cn(CC(=O)NCC3CCCO3)c3ccccc23)SC1=Nc1ccc(C)cc1 (configuration not stated)	-6	-20	21	nt	135*	-7
Cc1ccc(C)c(-n2cc(CNCCc3cnccn3)c(-c3ccccc3)n2)c1	39*	-8	0	2	0	-3
Cc1ccc(NC(=O)C(c2ccccc2)N2CCN(CC(=O)NC3CC3)CC2)cc1 (configuration not stated)	-8	3	1	nt	3	-7
O=C(COc1cccc(F)c1)Nc1nc(-c2ccccn2)cs1	7	nt	nt	nt	nt	nt
Cc1ccc(/C=C2\Oc3c(ccc(O)c3CN3CCN(CCO)CC3)C2=O)cc1	-50	-38	17	-2	32*	-13
NNC(=O)c1ccc(COc2cccc3cccnc23)cc1	13	-15	1	-19	1	-5
COc1ccc(C(CC(=O)N2CCCC2)c2c(OC)cc(OC)c3c(-c4ccccc4)cc(=O)oc23)cc1 (configuration not stated)	-3	-10	-1	82*	-1	-1
COc1ccc(CNC(=O)C(C#N)c2nc3ccccc3nc2N2CCCC2)cc1 (configuration not stated)	-35	-405	18	-16	51*	5
CN(C)c1ccc(S(=O)(=O)N2CCC(Cc3ccccc3)CC2)cn1	-8	-13	0	nt	3	2
C[C@H](NC(=O)c1cc2c(cn1)[nH]c1ccccc12)C(=O)O	-6	-6	3	nt	2	2
Cc1cc2n(n1)C(c1ccccc1)CC(c1ccc(Br)cc1)=N2 (configuration not stated)	60*	-14	4	39	0	3
COc1cc2c(cc1OC)C(c1cc(Br)ccc1O)N(C(C)=O)CC2 (configuration not stated)	7	1	0	nt	12	1
Cc1ccc(N2C(=O)c3cccc4c(N5CCN(C)CC5)ccc(c34)C2=O)c2cccnc12	nt	nt	nt	159*	nt	nt
CCSC1=N/C(=C\C=C2/Oc3ccccc3N2CC)C(=O)S1	-260	-46	-3	-196	39*	-4
SMILES	E coli Lon inh	Cardiac RTF inh	C-LANA FP	EBV gp42 block	cardiac RTF act	Keap1 Nrf2 FP
COC(Cc1ccccc1N1CCCC1=O)OC	-2	-3	1	nt	4	1
Cc1cc2ccccn2c1C(=O)c1ccc(N/N=C/c2ccc(C(=O)O)cc2)c([N+](=O)[O-])c1	-12	-1	1	65*	-1	-4
COc1ccc(-c2ccc(C(=O)N3CCN(C)CC3)c3occc23)c(C)c1	-2	nt	nt	nt	nt	nt
CCOC(=O)/C(=C\C=C1/Sc2cc(OCC)c(OCC)cc2N1CC)C(C)=O	i	i	-116	-293	516*	-454
COc1cc(/C=C2\N=C(c3ccccc3)OC2=O)ccc1OCc1c(C)no[n+]1[O-]	-2	-13	0	24	-1	5
O=c1[nH]c(C(Cl)Cl)nc2sc3c(c12)CCN(Cc1ccccc1)C3	-41	-5	0	56*	6	-3
CCOC(=O)C1=C(Cc2ccc(OC)cc2)C(=O)c2ccccc2C1=O	28*	-34	0	10	10	-8
Cc1ccccc1OCC(=O)Nc1cccc(S(=O)(=O)NC2=NCCC2)c1	-3	4	0	nt	5	3
CCSc1cc(N2CCCC2)nc(-c2ccccc2)n1	-3	-14	0	1	2	-6
O=C(COC(=O)c1ccc(O)cc1)Nc1ccc2c(c1)OCCO2	-4	3	3	nt	30*	-3
COC(=O)[C@H](C)NC(=O)c1cc2c(cn1)[nH]c1ccccc12	-5	-1	1	nt	32*	3
Cc1ccc(/C=C2\SC(=S)N(/N=C/c3cc([N+](=O)[O-])ccc3O)C2=O)o1	-2	3	74*	-10	-3	9
COc1ccc(CN2CCC2(C)C(=O)Nc2cccc(NS(C)(=O)=O)c2)c2ccccc12 (configuration not stated)	-3	nt	nt	nt	nt	nt
Cc1ccc2c(=O)n3c(nc2c1)C(Cc1ccccc1)NC(=O)c1cc2ccccc2cc1-3 (configuration not stated)	-3	nt	nt	nt	nt	nt
CC12C=CC(=O)C=C1CCC1C2C(O)CC2(C)C1CCC2(O)C(=O)CO (configuration not stated)	-16	3	-2	nt	1	-3
Cc1ccc(OCC(=O)NNC(=O)c2ccc(F)c(S(=O)(=O)N3CCOCC3)c2)cc1C	-7	nt	nt	nt	nt	nt
COc1cccc(NC(=O)N(CCN(C)C)C(C)c2cccnc2)c1 (configuration not stated)	-3	4	23	-19	-5	-1
COc1ccccc1/C=c1\sc2nc(-c3ccco3)nn2c1=O	-9	-1	8	-11	-4	5
O=c1oc2ccccc2nc1/C=C(\O)c1ccc(Br)cc1	9	-5	2	64*	0	0
Cc1cc(C(=O)COc2ccccc2C(N)=O)c(C)n1C	8	0	0	-10	0	-1

High-throughput results from PubChem BioAssay.
